Screens from PubChem.
PRMT1 FP inh – PRMT1 methyltransferase inhibitors, primary screen, biochemical, fluorescence polarization. recombinant PRMT1, activity-based probe fluorescence polarization. inhibition, % at 2.79 µM. 370,000 compounds, 1.3% hits. AID 652257, 2013;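 active = inhibition above about 21% made by adding two undisclosed values, limit read from the data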
Granule exo inh – LAMP-1 surface exposure blockers, TALL-104 cells – cell-based, flow cytometry, MLPCN library, primary screen; TALL-104 LAMP-1 surface exposure; cells stimulated with thapsigargin and PMA; inhibition, % at 10 µM; 360,000 compounds, 0.66% hits; AID 651702, 2012;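 active = inhibition above about 55%, limit read from the data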
NOD2 RIPK2 PPI – NOD2-RIPK2 binding disruptors in cells, primary screen, fluorescence, CHO cells, BLA complementation | inhibition, % at 4.98 µM | CCF4 ratio | 360,000 compounds, 0.38% hits | AID 624267, 2012 | Receptor-interacting serine/threonine-protein kinase 2 (Homo sapiens), O43353; in the data active = inhibition above about 21%
TLR9-MyD88 inh – inhibitors of TLR9-MyD88 association in cells, primary screen, cell-based, CHO, BLA complementation, fluorescence | Toll-like receptor 9 (Homo sapiens) + Myeloid differentiation primary response protein … | CCF4 FRET ratio | inhibition, % at 4.98 µM | 340,000 compounds, 0.21% hits | AID 504734, 2011;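 active = inhibition above the mean over all tested compounds plus 3 SD, cut at about 21% in these data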
ABHD5-PLIN5 inh – ABHD5-PLIN5 interaction inhibitors, primary screen, cell lysate, split luciferase complementation, luminescence. AID 602281, 2012. inhibition, % at 4 µM. Split G. princeps luciferase complementation, 4 h. 360,000 compounds, 0.78% hits. Perilipin-5 (Homo sapiens) + 1-acylglycerol-3-phosphate O-acyltransferase ABHD5 (Homo …;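 active = inhibition above the mean inhibition across every tested compound plus 3 SD, cut at about 22% in these data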
TLR4-MyD88 BLA – inhibitors of TLR4-MyD88 association in cells, primary screen, cell-based, HeLa CL3-4, BLA complementation, FRET ratio; HeLa CL3-4 TLR4/MyD88 BLA complementation; Toll-like receptor 4 (Homo sapiens) + Myeloid differentiation primary response protein …; inhibition, % at 8.4 µM; 200,000 compounds, 0.18% hits; in the data active = inhibition above about 25%
TLR9-MyD88 cf – TLR9-MyD88 association inhibitors, retest, confirmation, cell-based, CHO, BLA complementation, fluorescence, triplicate | 680 compounds, 51% hits | inhibition, % at 4.98 µM | CCF4 FRET ratio | shares compounds with TLR9-MyD88 inh | AID 540250, 2011;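 active = mean inhibition across three repeats above about 21% taken from the earlier screen, limit read from the data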;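 note: blue over green emission ratio reports constitutive TLR9 MyD88 association via BLA complementation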
BLA counter-1 – beta-lactamase reporter inhibitors in CHO cells, artefact control for TLR9-MyD88 binding inhibitor project, cell-based, fluorescence; shares compounds with TLR9-MyD88 inh; CHO-BLA cells, CCF4 FRET ratio, BLA reporter; inhibition, % at 4.98 µM; 680 compounds, 7% hits; AID 540251, 2011;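 active = mean inhibition above a 50% cutoff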;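 note: counterscreen of TLR9-MyD88 hits on CMV-driven BLA in CHO-K1 cells; higher means less blue over green ratio so more BLA blockade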
TLR9 CHO cytotox – CHO cell viability loss – luminescence, single concentration, cytotoxicity control for TLR9-MyD88 binding inhibitor project; inhibition, % at 4.98 µM; TLR9-MyD88 CHO cells cytotoxicity; 680 compounds, 39% hits; shares compounds with TLR9-MyD88 inh; in the data active = inhibition above about 11%
ABHD5 PLIN5 conf – ABHD5-PLIN5 interaction inhibitors, confirmation, biochemical, luminescence; 2,200 compounds, 67% hits; inhibition, % at 4 µM; shares compounds with ABHD5-PLIN5 inh; in the data active = inhibition above about 23%
HNF4 split-luc – HNF4 dimerization inhibitors, counter-screen for ABHD5-PLIN5 interaction inhibitor project, biochemical, split-luciferase complementation, luminescence | 2,200 compounds, 77% hits | shares compounds with ABHD5-PLIN5 inh | inhibition, % at 4 µM;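 active = mean inhibition across replicate wells exceeding the computed hit threshold, cut at about 13% in these data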;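 note: light from luciferase halves that rejoin when HNF4 fusion proteins dimerize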
NOD2 RIPK2 conf – NOD2-RIPK2 binding disruptors, retest, confirmation, fluorescence, CHO cells, BLA complementation, triplicate | shares compounds with NOD2 RIPK2 PPI | CCF4 FRET | inhibition, % at 4.98 µM | 1,200 compounds, 70% hits | AID 624370, 2012;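 active = mean inhibition across replicates above a set limit taken from the earlier primary screen, cut at about 21% in these data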
BLA counter-2 – counter-screen for NOD2-RIPK2 interaction inhibitors: BLA reporter | shares compounds with NOD2 RIPK2 PPI | CHO BLA reporter, CCF4 FRET ratio, counterscreen | inhibition, % at 4.98 µM | 1,200 compounds, 57% hits | AID 624371;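 active = mean inhibition above the low-control mean inhibition plus three low-control SD, cut at about 11% in these data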
A number is an active result; i = inactive; nt = not tested or not shown. Most compounds without a hit are left out; they make up all but 2.6% or so of the library.

SMILES	PRMT1 FP inh	Granule exo inh	NOD2 RIPK2 PPI	TLR9-MyD88 inh	ABHD5-PLIN5 inh	TLR4-MyD88 BLA	TLR9-MyD88 cf	BLA counter-1	TLR9 CHO cytotox	NOD2 RIPK2 conf	BLA counter-2	others
COC(=O)c1scc2c(=O)cc(C(F)(F)F)[nH]c12	i	i	72	63	i	nt	50	55	i	74	78
COC(=O)c1cn(C(=O)c2ccc(C)cc2)c2ccccc12	i	i	i	i	i	i	nt	nt	nt	nt	nt
CC[n+]1ccc(/C=C2\Sc3ccccc3N2CCCS(=O)(=O)[O-])c2ccccc21	i	i	i	i	i	i	nt	nt	nt	nt	nt
Fc1ccc(-c2ccc3c(n2)CCCN3Cc2ccccc2C(F)(F)F)cc1	i	nt	nt	nt	nt	nt	nt	nt	nt	nt	nt
Cc1ccc2nc(-c3ccc(F)cc3)c(Cc3cccc(F)c3)n2c1	i	nt	nt	nt	nt	nt	nt	nt	nt	nt	nt
CN(C)c1ccc(/C=C/c2nc3ccccc3c(=O)n2-c2ccc(C(=O)O)cc2)cc1	i	i	34	40	i	nt	25	i	i	60	65
COc1ccc2c(c1)[C@@H](NC(=O)c1ccncc1)[C@H](C)[C@H]2c1ccccc1	i	nt	nt	nt	nt	nt	nt	nt	nt	nt	nt
C#CCNC(=O)c1cc2cccnc2nc1N	i	nt	nt	nt	nt	nt	nt	nt	nt	nt	nt
CCN(CC)c1ccc2c(Cl)c(Br)c(=O)oc2c1	nt	i	95	92	i	91	89	91	52	100	96
CCOc1ccc2cc(/C=C/C(=O)c3ccco3)c(Cl)nc2c1	i	i	27	29	25	36	i	i	i	i	i	ABHD5 PLIN5 conf=71;HNF4 split-luc=56
O=C(Cn1c(-c2cncs2)nc2ccccc21)N1CCCCC1	i	nt	nt	nt	nt	nt	nt	nt	nt	nt	nt
COc1ccc(NC(=O)/C(Cl)=C(/Cl)S(=O)(=O)Cc2ccccc2)cn1	24	100	56	28	49	i	21	i	99	68	23
O=C1N/C(=C/c2cccn2-c2ccc(F)cc2)C(=O)N1Cc1ccccc1	i	i	75	61	i	i	51	52	i	85	89
CCNC(C(=O)c1c[nH]c2c(CC)cccc12)c1ccccc1 (configuration not stated)	i	i	i	i	i	nt	nt	nt	nt	nt	nt
